Reference: the supplement of paper PMC8728848
The sample as a whole holds a higher share of the strongest signals than the screen did.

Key:
Assay in all cases: glycan array binding signal (z-score within array); higher = stronger binding
Conditions in all cases: glycan notation: IUPAC condensed, linker removed
[1] = molecular target: Fuc(a1-2)Gal
In short: (§1)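 The Consortium for Functional Glycomics database supplied 3228 glycan arrays, of which those lacking an available protein sequence were dropped. The binding signal, a within-array Z-score, was averaged across arrays of the same protein sequence and across linkers. Negative scores can be read as non-binding.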

[2] = molecular target: Fuc(a1-2)Gal(b1-4)Fuc(a1-3)]GlcNAc(b1-2)Man(a1-3)[Fuc(a1-2)Gal(b1-4)[Fuc(a1-3)]GlcNAc(b1-2)Man(a1-6)]Man(b1-4)GlcNAc(b1-4)GlcNAc
In short: as §1

[3] = molecular target: Fuc(a1-2)Gal(b1-4)[Fuc(a1-3)]GlcNAc
In short: as §1

[4] = molecular target: Fuc(a1-2)[Gal(a1-3)]Gal(b1-3)GalNAc
In short: as §1

[5] = molecular target: Fuc(a1-2)[Gal(a1-3)]Gal(b1-3)GlcNAc(b1-2)Man(a1-3)[Fuc(a1-2)[Gal(a1-3)]Gal(b1-3)GlcNAc(b1-2)Man(a1-6)]Man(b1-4)GlcNAc(b1-4)GlcNAc
In short: as §1

[6] = molecular target: Fuc(a1-2)[Gal(a1-3)]Gal(b1-4)[Fuc(a1-3)]Glc
In short: as §1

[7] = molecular target: Fuc(a1-2)[GalNAc(a1-3)]Gal(b1-3)GalNAc(b1-3)Gal(a1-4)Gal(b1-4)Glc
In short: as §1

[8] = molecular target: Fuc(a1-2)[GalNAc(a1-3)]Gal(b1-4)Glc
In short: as §1

[9] = molecular target: Fuc(a1-2)[GalNAc(b1-3)]Gal
In short: as §1

[10] = molecular target: Fuc(a1-3)[Gal(b1-4)]GlcNAc(b1-2)Man(a1-3)[Fuc(a1-3)[Gal(b1-4)]GlcNAc(b1-2)Man(a1-6)]Man(b1-4)GlcNAc(b1-4)[Fuc(a1-6)]GlcNAc
In short: as §1

[11] = molecular target: Fuc(a1-3)[GalNAc(b1-4)]GlcNAc
In short: as §1

[12] = molecular target: Gal(a1-3)Gal(b1-3)GlcNAc(b1-6)GalNAc
In short: as §1

[13] = molecular target: Gal(a1-3)Gal(b1-4)GlcNAc(b1-2)Man(a1-3)[Gal(a1-3)Gal(b1-4)GlcNAc(b1-2)Man(a1-6)]Man(b1-4)GlcNAc(b1-4)GlcNAc
In short: as §1

[14] = molecular target: Gal(b1-4)GlcNAc(a1-6)Gal(b1-4)GlcNAc
In short: as §1

[15] = molecular target: Gal(b1-4)GlcNAc(b1-2)Man(a1-3)[Gal(b1-4)GlcNAc(b1-2)Man(a1-6)]Man(b1-4)GlcNAc(b1-4)GlcNAc
In short: as §1

[16] = molecular target: Gal(b1-4)GlcNAc(b1-2)[Gal(b1-4)GlcNAc(b1-4)]Man(a1-3)[GlcNAc(b1-4)][Gal(b1-4)GlcNAc(b1-2)[Gal(b1-4)GlcNAc(b1-6)]Man(a1-6)]Man(b1-4)GlcNAc(b1-4)GlcNAc
In short: as §1

[17] = molecular target: Gal(b1-4)GlcNAc(b1-2)[Gal(b1-4)GlcNAc(b1-6)]Man(a1-6)[Gal(b1-4)GlcNAc(b1-2)Man(a1-3)]Man(b1-4)GlcNAc(b1-4)GlcNAc
In short: as §1

[18] = molecular target: Gal(b1-4)GlcNAc(b1-3)Gal(b1-4)GlcNAc(b1-2)Man(a1-3)[Gal(b1-4)GlcNAc(b1-3)Gal(b1-4)GlcNAc(b1-2)Man(a1-6)]Man(b1-4)GlcNAc(b1-4)[Fuc(a1-6)]GlcNAc
In short: as §1

[19] = molecular target: Gal(b1-4)GlcNAc(b1-3)Gal(b1-4)GlcNAc(b1-2)[Gal(b1-4)GlcNAc(b1-3)Gal(b1-4)GlcNAc(b1-6)]Man(a1-6)[Gal(b1-4)GlcNAc(b1-3)Gal(b1-4)GlcNAc(b1-2)Man(a1-3)]Man(b1-4)GlcNAc(b1-4)GlcNAc
In short: as §1

[20] = molecular target: Gal(b1-4)GlcNAc(b1-3)Gal(b1-4)GlcNAc(b1-3)Gal(b1-4)GlcNAc(b1-3)Gal(b1-4)GlcNAc(b1-2)Man(a1-3)[Gal(b1-4)GlcNAc(b1-3)Gal(b1-4)GlcNAc(b1-3)Gal(b1-4)GlcNAc(b1-3)Gal(b1-4)GlcNAc(b1-2)Man(a1-6)]Man(b1-4)GlcNAc(b1-4)[Fuc(a1-6)]GlcNAc
In short: as §1

[21] = molecular target: Gal(b1-4)GlcNAc(b1-3)Gal(b1-4)GlcNAc(b1-3)Gal(b1-4)GlcNAc(b1-3)Gal(b1-4)GlcNAc(b1-2)[Gal(b1-4)GlcNAc(b1-3)Gal(b1-4)GlcNAc(b1-3)Gal(b1-4)GlcNAc(b1-3)Gal(b1-4)GlcNAc(b1-6)]Man(a1-6)[Gal(b1-4)GlcNAc(b1-3)Gal(b1-4)GlcNAc(b1-3)Gal(b1-4)GlcNAc(b1-3)Gal(b1-4)GlcNAc(b1-2)Man(a1-3)]Man(b1-4)GlcNAc(b1-4)[Fuc(a1-6)]GlcNAc
In short: as §1

[22] = molecular target: Gal(b1-4)GlcNAc(b1-3)Gal(b1-4)GlcNAc(b1-3)Gal(b1-4)GlcNAc(b1-3)Gal(b1-4)GlcNAc(b1-3)Gal(b1-4)GlcNAc(b1-3)Gal(b1-4)GlcNAc(b1-2)Man(a1-3)[Gal(b1-4)GlcNAc(b1-3)Gal(b1-4)GlcNAc(b1-3)Gal(b1-4)GlcNAc(b1-3)Gal(b1-4)GlcNAc(b1-3)Gal(b1-4)GlcNAc(b1-3)Gal(b1-4)GlcNAc(b1-2)Man(a1-6)]Man(b1-4)GlcNAc(b1-4)GlcNAc
In short: as §1

[23] = molecular target: Gal3S(b1-4)[Fuc(a1-3)]GlcNAc6S
In short: as §1

[24] = molecular target: GalNAc(b1-4)GlcNAc(b1-3)GalNAc(b1-4)GlcNAc
In short: as §1

[25] = molecular target: GalNAc4S6S(b1-4)GlcNAc
In short: as §1

[26] = molecular target: GlcA(b1-3)Gal
In short: as §1

[27] = molecular target: GlcNAc(b1-2)[GlcNAc(b1-4)]Man(a1-3)[GlcNAc(b1-2)Man(a1-6)]Man(b1-4)GlcNAc(b1-4)GlcNAc
In short: as §1

[28] = molecular target: GlcNAc(b1-3)Gal(b1-4)Glc
In short: as §1

[29] = molecular target: GlcNAc(b1-3)Gal(b1-4)GlcNAc(b1-3)Gal(b1-4)GlcNAc(b1-2)Man(a1-3)[GlcNAc(b1-3)Gal(b1-4)GlcNAc(b1-3)Gal(b1-4)GlcNAc(b1-2)Man(a1-6)]Man(b1-4)GlcNAc(b1-4)GlcNAc
In short: as §1

[30] = molecular target: MurNAc(b1-4)GlcNAc
In short: as §1

[31] = molecular target: Neu5Ac(a2-3)Gal
In short: as §1

[32] = molecular target: Neu5Ac(a2-3)Gal(b1-3)GalNAc(b1-4)[Neu5Ac(a2-8)Neu5Ac(a2-3)]Gal(b1-4)Glc
In short: as §1

[33] = molecular target: Neu5Ac(a2-3)Gal(b1-3)GlcNAc(b1-2)Man
In short: as §1

[34] = molecular target: Neu5Ac(a2-3)Gal(b1-4)GlcNAc(b1-2)Man(a1-3)[GlcNAc(b1-4)][Neu5Ac(a2-3)Gal(b1-4)GlcNAc(b1-2)Man(a1-6)]Man(b1-4)GlcNAc(b1-4)GlcNAc
In short: as §1

[35] = molecular target: Neu5Ac(a2-3)Gal(b1-4)GlcNAc(b1-3)Gal(b1-4)GlcNAc
In short: as §1

[36] = molecular target: Neu5Ac(a2-3)Gal(b1-4)GlcNAc(b1-3)Gal(b1-4)[Fuc(a1-3)]GlcNAc
In short: as §1

[37] = molecular target: Neu5Ac(a2-3)Gal(b1-4)GlcNAc(b1-6)[Neu5Ac(a2-3)Gal(b1-3)]GalNAc
In short: as §1

[38] = molecular target: Neu5Ac(a2-3)Gal(b1-4)GlcNAc6S
In short: as §1

[39] = molecular target: Neu5Ac(a2-3)Gal(b1-4)[Fuc(a1-3)]GlcNAc(b1-6)[Gal(b1-3)]GalNAc
In short: as §1

[40] = molecular target: Neu5Ac(a2-6)GalNAc(b1-4)GlcNAc
In short: as §1

[41] = molecular target: Neu5Ac(a2-6)GlcNAc(b1-4)GlcNAc
In short: as §1

[42] = molecular target: Neu5Ac(a2-8)Neu5Ac(a2-8)Neu5Ac
In short: as §1

[43] = molecular target: Neu5Gc(a2-3)Gal(b1-4)[Fuc(a1-3)]GlcNAc
In short: as §1

B1: HA-11100 (Pseudomonas aeruginosa), Q02G51_PSEAB (protein)
chain: QFNPNEIKISQQGKTTLIDQSTQRAIINWKGFDVSADEAVRFNQPGVTSSTLNRVTAGQESVIAGRISAPGQVIIYNSNGVVFSGSAKVDVGSLITTTANISDEHFRQGKLIFDQPGNPDARIVNDGSISVAEKGLAAFVAPSVANNGVINARLGTVAMAAGNAATIDLYG
- glycan array binding signal (z-score) [1]: -0.09
- glycan array binding signal (z-score) [2]: 3.58
- glycan array binding signal (z-score) [3]: -0.134
- glycan array binding signal (z-score) [4]: -0.312
- glycan array binding signal (z-score) [5]: 7.81
- glycan array binding signal (z-score) [6]: 0.052
- glycan array binding signal (z-score) [7]: 0.044
- glycan array binding signal (z-score) [8]: -0.174
- glycan array binding signal (z-score) [9]: -0.384
- glycan array binding signal (z-score) [10]: 3.33
- glycan array binding signal (z-score) [11]: -0.403
- glycan array binding signal (z-score) [12]: -0.463
- glycan array binding signal (z-score) [13]: 3.53
- glycan array binding signal (z-score) [14]: -0.29
- glycan array binding signal (z-score) [15]: -0.512
- glycan array binding signal (z-score) [16]: 3.28
- glycan array binding signal (z-score) [17]: 7.59
- glycan array binding signal (z-score) [18]: 10.5
- glycan array binding signal (z-score) [19]: 5.77
- glycan array binding signal (z-score) [20]: 2.99
- glycan array binding signal (z-score) [21]: 3.24
- glycan array binding signal (z-score) [22]: 1.87
- glycan array binding signal (z-score) [23]: -0.451
- glycan array binding signal (z-score) [24]: 0.008
- glycan array binding signal (z-score) [25]: -0.38
- glycan array binding signal (z-score) [26]: -0.243
- glycan array binding signal (z-score) [27]: -0.37
- glycan array binding signal (z-score) [28]: -0.359
- glycan array binding signal (z-score) [29]: 3.34
- glycan array binding signal (z-score) [30]: 0.053
- glycan array binding signal (z-score) [31]: -0.148
- glycan array binding signal (z-score) [32]: -0.214
- glycan array binding signal (z-score) [33]: -0.402
- glycan array binding signal (z-score) [34]: -0.268
- glycan array binding signal (z-score) [35]: -0.347
- glycan array binding signal (z-score) [36]: -0.737
- glycan array binding signal (z-score) [37]: -0.222
- glycan array binding signal (z-score) [38]: -0.016
- glycan array binding signal (z-score) [39]: 4.78
- glycan array binding signal (z-score) [40]: -0.851
- glycan array binding signal (z-score) [41]: -0.421
- glycan array binding signal (z-score) [42]: -0.333
- glycan array binding signal (z-score) [43]: -0.065
